Experimental data published in PubChem BioAssay AID588726 (The Scripps Research Institute Molecular Screening Center, 2011).
Among all 360,000 compounds or so, about 8,200 (2.3%) were called active. Cut-off read from the data, not from the text of the source: active = inhibition above about 27%; inactive = the rest. The entries come from a sample that favours actives as a whole.

target: Fructose-bisphosphate aldolase (Mycobacterium tuberculosis (strain ATCC 25618 / H37Rv)) (UniProt P9WQA3); assay: M. tuberculosis aldolase activity blockers – biochemical, fluorescence, strain H37Rv, primary screen (AID 588726);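 note: 0% = vehicle and 100% = reference inhibitor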; details: purified M. tuberculosis FBA, fluorescence read-out, at 1 µM, active compounds read high
Sequence (P9WQA3 whole entry, looked up): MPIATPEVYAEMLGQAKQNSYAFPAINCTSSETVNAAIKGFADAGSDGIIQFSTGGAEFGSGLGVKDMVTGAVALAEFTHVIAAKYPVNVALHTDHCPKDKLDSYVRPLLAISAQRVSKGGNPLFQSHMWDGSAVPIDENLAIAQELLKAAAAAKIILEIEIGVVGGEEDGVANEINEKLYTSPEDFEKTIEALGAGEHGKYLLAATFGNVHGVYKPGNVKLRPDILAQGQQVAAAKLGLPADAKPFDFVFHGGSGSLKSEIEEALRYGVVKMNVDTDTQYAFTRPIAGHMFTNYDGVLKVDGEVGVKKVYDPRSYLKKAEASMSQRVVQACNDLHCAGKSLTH

Structure (SMILES) | inhibition
CCCCCCc1cc2cc(-c3nnc(-c4ccccc4)o3)c(=O)oc2cc1O | 4.92% (inactive)
COc1ccc2oc(N)nc2c1 | 0.46% (inactive)
CN(Cc1ccccc1)C(=O)C1CCCN(c2ncnc3c2nc2n3CCCCC2)C1 (stereo not given) | 0.44% (inactive)
COc1ccc(OC)c(S(=O)(=O)Nc2ccccc2F)c1 | -2.78% (inactive)
COc1ccc(OC)c(NC(=O)CN(Cc2ccc(Cl)cc2)S(C)(=O)=O)c1 | -0.32% (inactive)
COc1cccc(N2CC(NC(=O)c3ccc4ccccc4c3)CC2=O)c1 (stereo not given) | 1.83% (inactive)
CC(C)n1c(CN2CCN(Cc3ccccc3)CC2)nc2ccccc21 | 3.41% (inactive)
CCOc1ccccc1C1CC(c2ccccc2)Nc2nc(N)nn21 (stereo not given) | 35.6% (active)
Cc1c(Br)c([N+](=O)[O-])nn1C(C)C(=O)Nc1nccs1 (stereo not given) | 0.22% (inactive)
C=CCN1CN(S(=O)(=O)c2ccc(OC)cc2)c2nc3ccccc3nc21 | 6.64% (inactive)
CCCc1c(C)nc2scc(-c3ccc(Cl)cc3)n2c1=O | 0.91% (inactive)
Cc1cc(N2C(=O)c3ccc(C(=O)NCc4ccccc4)cc3C2=O)no1 | 0.51% (inactive)
C[C@H](O)[C@@H]1C(=O)N2CCc3c([nH]c4ccccc34)[C@@H]2C[C@@H]1N(C)C(=O)Nc1ccc(F)cc1 | 55.9% (active)
CCN1CCN(C(=O)Cn2nc(C)n3c(cc4c(OC)cccc43)c2=O)CC1 | 195% (active)
Cc1cc(=O)oc2c1ccc1ccccc12 | 37% (active)
O=c1ccc(-c2ccc(S(=O)(=O)Nc3ccccc3)o2)n[nH]1 | 2.01% (inactive)
O=C(Nc1nccs1)C1CCCN1S(=O)(=O)c1cccc2cccnc12 (stereo not given) | -1.37% (inactive)
Cc1nc2ccc(S(=O)(=O)NCC(=O)O)cc2s1 | 0.49% (inactive)

Structure (SMILES) | inhibition
Cc1noc(C)c1COc1ccc2ccc(=O)oc2c1 | 28.6% (active)
COc1ccccc1N(C)S(=O)(=O)c1ccc(C(=O)N2CCC(C(N)=O)CC2)cc1 | 2.31% (inactive)
CC(=O)Nc1ccc(Oc2ccc3c(c2)C(=O)NC3=O)cc1 | 2.21% (inactive)
COc1cccc(C(=O)Nc2ccc3nc4n(c(=O)c3c2)CCCCC4)c1 | 0.68% (inactive)
Cn1cc(-c2ccccc2)cc(C#N)c1=O | 50.3% (active)
CCOC(=O)c1cc2c(=O)n3ccccc3nc2n(CC(C)C)c1=NC(=O)c1c(-c2c(F)cccc2Cl)noc1C | 13.1% (inactive)
Cn1c(=O)c2cc(NC(=O)NCCc3cccs3)ccc2n1Cc1cccc(C(F)(F)F)c1 | 141% (active)
CCOC(=O)c1c(-c2ccccc2)oc2cc(Br)c(O)c(C=O)c12 | -2.33% (inactive)
Cc1ccc2c(CN3CCN(S(=O)(=O)c4ccccc4C(F)(F)F)CC3)cc(=O)oc2c1 | 2.71% (inactive)
O=C(Nc1ccc(Cl)cn1)c1ccccc1-c1ccccc1 | -2.1% (inactive)
CC(=O)c1nn(-c2cccc(C(F)(F)F)c2)c(=O)[nH]c1=O | 2.77% (inactive)
CC(=O)Nc1cccc(Nc2ccc(C#N)cc2)c1 | 0.34% (inactive)
CC(Sc1nnc(-c2ccccc2F)n1C1CC1)C(N)=O (stereo not given) | -0.8% (inactive)
CN(CCC#N)c1ncnc2scc(-c3ccccc3)c12 | 4.16% (inactive)
O=C(NCc1cccc(Cl)c1)C1CCC(=O)N(C2CC2)C1 (stereo not given) | 1.48% (inactive)
Oc1ccc(C2Nc3cccc4cccc(c34)N2)cc1 | -2.34% (inactive)
COc1ccc(NC(=O)CN(C)C(=O)c2cc(C)oc2C)cc1 | 0.68% (inactive)
